Measurements taken from the supplement of paper PMC10646978.
± gives the standard deviation.

What was measured:
Details in all cases: modulator concentration 10 µM
[1] = test system: RAW-Dual (murine macrophage reporter line); assay: NF-kB reporter (SEAP) activity fold change vs agonist alone; higher = enhanced NF-kB activity
In short: (§1)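 In 384-well plates holding 50 000 RAW-Dual murine macrophage reporter cells per well, compound at 10 μM final was pre-incubated for 1 hour at 37 °C, after which a PRR agonist was added overnight. Supernatant SEAP read with QUANTI-Blue at 620 nm absorbance reported NF-κB, and Lucia luciferase read with QUANTI-Luc luminescence reported IRF. Fold change values come from dividing each reporter signal by the mean of agonist-only control wells on the same plate, averaged over replicate plates with propagated errors.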

[2] = test system: RAW-Dual (murine macrophage reporter line); assay: IRF reporter (Lucia luciferase) activity fold change vs agonist alone; higher = enhanced IRF activity
In short: as §1

[3] = test system: RAW-Dual (murine macrophage reporter line); assay: viability score (confluency relative to resting cells, overnight) (fraction); higher = more viable, active = viable (0.7 or more)
In short: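 In 384-well plates, RAW-Dual macrophages received compound at a final 10 μM overnight. Two confluency masks were then made with IncuCyte software from IncuCyte images of all imaged wells. The viability score is defined as confluency relative to resting cells. Passing the cutoff required both masks to lie above 70% of resting cells.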

[4] = agonist: CpG ODN 1826 0.5 ug/mL

| Compound | NF-kB reporter [1, 4] | NF-kB reporter ([1]; agonist: LPS 0.1 ug/mL) | NF-kB reporter ([1]; agonist: MPLA […]) | IRF reporter ([2]; agonist: 3'3'-cGAMP 10 ug/mL) | IRF reporter ([2]; agonist: LPS 0.1 ug/mL) | IRF reporter ([2]; agonist: MPLA […]) | viability score [3] |
| --- | --- | --- | --- | --- | --- | --- | --- |
| CC(CS)C(=O)N1CCCC1C(=O)O (configuration not stated) | 0.96 ± 0.096 | 0.932 ± 0.068 | 0.977 ± 0.18 | 0.973 ± 0.03 | 1.22 ± 0.12 | 1.33 ± 0.18 | 1.02 (active) |
| O=C(CCC1CCCC1)Nc1cccc(F)c1 | 0.986 ± 0.059 | 1.08 ± 0.12 | 0.959 ± 0.029 | 0.999 ± 0.045 | 1.03 ± 0.091 | 1.12 ± 0.25 | 1 (active) |
| CCC(C(=O)NCc1ccnc(-c2ccncc2)c1)c1ccccc1 (configuration not stated) | 1.27 ± 0.09 | 1.1 ± 0.084 | 1.12 ± 0.03 | 0.574 ± 0.029 | 0.654 ± 0.086 | 0.545 ± 0.12 | 0.994 (active) |
| O=S(=O)(NC1CC1)c1cnn(-c2ccccc2)c1 | 0.903 ± 0.048 | 0.908 ± 0.073 | 1.08 ± 0.079 | 1.07 ± 0.062 | 1.3 ± 0.3 | 1.52 ± 0.57 | 0.964 (active) |
| COC(=O)c1cc(Br)ccc1NC(=O)c1ccccc1 | 1.07 ± 0.17 | 1.02 ± 0.17 | 1.03 ± 0.18 | 1.12 ± 0.045 | 1.24 ± 0.18 | 1.19 ± 0.21 | 0.99 (active) |
| C=Cc1c(C)c2cc3nc(cc4[nH]c(cc5nc(cc1[nH]2)C(C)=C5CCC(=O)O)c(CCC(=O)OC)c4C)[C@@]1(C)C3=CC=C(C(=O)OC)[C@H]1C(=O)OC | 0.419 ± 0.077 | 0.077 ± 0.012 | 0.123 ± 0.0057 | 0.0175 ± 0.0038 | 0.0424 ± 0.018 | 0.0518 ± 0.015 | 0.344 (inactive) |
| Cl.Clc1ccc2nsnc2c1NC1=NCCN1 | 0.8 ± 0.14 | 0.932 ± 0.14 | 0.993 ± 0.076 | 0.791 ± 0.066 | 0.995 ± 0.17 | 1.06 ± 0.23 | 1 (active) |
| CN1CCN(C2=Nc3ccccc3Oc3ccc(Cl)cc32)CC1 [Prestw-132] | 1.08 ± 0.22 | 0.804 ± 0.09 | 0.812 ± 0.079 | 0.944 ± 0.054 | 1.08 ± 0.18 | 0.961 ± 0.18 | 1.03 (active) |
| Cc1ccc(C(=O)N2N=C(c3ccc(Cl)cc3)CC2(O)C(F)(F)F)o1 (configuration not stated) | 0.721 ± 0.06 | 0.82 ± 0.054 | 0.974 ± 0.097 | 0.975 ± 0.06 | 1.33 ± 0.077 | 1.42 ± 0.16 | 1 (active) |
| CC(C)(C)NCC(O)COc1cccc2c1CC(O)C(O)C2 (configuration not stated) | 1.26 ± 0.3 | 1 ± 0.11 | 1.05 ± 0.095 | 0.919 ± 0.045 | 1.04 ± 0.16 | 0.968 ± 0.17 | 0.931 (active) |
| C/C(=C(\CCOP(=O)(O)O)SC(=O)c1ccccc1)N(C=O)Cc1cnc(C)nc1N [Prestw-654] | 1.03 ± 0.19 | 1.25 ± 0.15 | 1.1 ± 0.13 | 0.943 ± 0.031 | 1.04 ± 0.15 | 1.28 ± 0.14 | 0.974 (active) |
| CCOc1ccc(NC(=O)CC2Nc3cccc4cccc(c34)NC2=O)cc1 (configuration not stated) | 0.91 ± 0.066 | 1.01 ± 0.067 | 0.926 ± 0.077 | 0.884 ± 0.049 | 1.31 ± 0.083 | 1.25 ± 0.34 | 0.926 (active) |
| Cc1ccc(C)n1-c1ccc(C(=O)OCC(=O)c2ccc([N+](=O)[O-])cc2)cc1 | 0.888 ± 0.071 | 0.845 ± 0.054 | 1.31 ± 0.42 | 0.666 ± 0.044 | 1.1 ± 0.064 | 1.01 ± 0.14 | 0.976 (active) |
| CNC(=O)c1ccc2cc(C3(O)CCn4cncc43)ccc2c1 (configuration not stated) | 0.99 ± 0.15 | 0.866 ± 0.28 | 0.937 ± 0.052 | 0.932 ± 0.04 | 0.964 ± 0.22 | 0.945 ± 0.17 | 0.995 (active) |
| O=S(=O)(Nc1nc2ccccc2n2nnnc12)c1ccc(F)cc1 | 1.01 ± 0.1 | 1.03 ± 0.068 | 0.934 ± 0.067 | 0.865 ± 0.021 | 1.21 ± 0.15 | 0.964 ± 0.25 | 1.01 (active) |
| Cc1cc(OC2CN(C(=O)Cc3noc4ccccc34)C2)cc(=O)n1C1CC1 | 1.18 ± 0.072 | 1.08 ± 0.088 | 0.996 ± 0.043 | 0.919 ± 0.072 | 1 ± 0.061 | 0.957 ± 0.14 | 0.999 (active) |
| CCCOc1ccc(-c2ccc(-c3nc(Cc4ccc(OC)c(OC)c4)no3)cc2)cc1 | 0.763 ± 0.062 | 0.972 ± 0.046 | 1.04 ± 0.097 | 0.978 ± 0.048 | 1.08 ± 0.063 | 1.12 ± 0.12 | 1.01 (active) |
| C=CCN1C(=O)C(C)(C)COc2cc(NC(=O)c3ccc(Br)o3)ccc21 | 1.25 ± 0.11 | 0.93 ± 0.21 | 1.07 ± 0.037 | 0.53 ± 0.046 | 0.933 ± 0.096 | 0.982 ± 0.24 | 0.994 (active) |
| Cc1cc(CCNC(=O)c2nc3ccccc3s2)nn1C | 1.1 ± 0.062 | 0.978 ± 0.12 | 0.978 ± 0.053 | 0.953 ± 0.052 | 1.02 ± 0.048 | 0.943 ± 0.29 | 1 (active) |
| COc1ccc(S(=O)(=O)Nc2ccc(Oc3ccccc3)cc2)cc1 | 1.04 ± 0.18 | 1.02 ± 0.11 | 2.55 ± 1.5 | 0.972 ± 0.033 | 1.17 ± 0.13 | 1.21 ± 0.2 | 1.01 (active) |
| COc1ccc(-c2nc3cc(C4=NNC(=O)CC4C)ccc3[nH]2)cc1 (configuration not stated) | 2.4 ± 0.37 | 1.37 ± 0.23 | 1.14 ± 0.073 | 0.164 ± 0.057 | 1.07 ± 0.25 | 1.33 ± 0.12 | 0.775 (active) |
| O=c1oc2cc(O)ccc2c2ccccc12 | 1.05 ± 0.12 | 0.932 ± 0.085 | 1.06 ± 0.038 | 0.813 ± 0.15 | 1.06 ± 0.097 | 1.28 ± 0.17 | 0.782 (active) |
| CC(O)C(=O)O.CN1CCN(c2ccc3nc(-c4c(N)c5c(F)cccc5[nH]c4=O)[nH]c3c2)CC1 | 0.167 ± 0.011 | 0.107 ± 0.0086 | 0.294 ± 0.019 | 2.41 ± 0.23 | 0.434 ± 0.076 | 0.506 ± 0.084 | 0.966 (active) |
| CCOC(=O)Cc1cc(OC)c(OC)cc1C(C)=NNc1ccccc1 | 0.719 ± 0.056 | 0.831 ± 0.12 | 0.98 ± 0.085 | 0.816 ± 0.055 | 1.13 ± 0.065 | 1.09 ± 0.15 | 1 (active) |
| N#Cc1ccnc(N2C(=O)CC[C@H]2C(=O)N(c2cncc(F)c2)[C@H](C(=O)NC2CC(F)(F)C2)c2ccccc2Cl)c1 | 1.26 ± 0.3 | 1.04 ± 0.07 | 1.26 ± 0.08 | 1.09 ± 0.055 | 1.28 ± 0.2 | 1.17 ± 0.12 | 1 (active) |
| CCOC(N)=O | 0.962 ± 0.13 | 1.09 ± 0.24 | 0.948 ± 0.068 | 0.927 ± 0.057 | 1.32 ± 0.28 | 1.02 ± 0.14 | 1.01 (active) |
